High-throughput results from PubChem.
In the library only some 27% were active in any assay of this set; here they are far more common.
CYP2C9 activ = increases human cytochrome P450 2C9 activity; 96,000 tested, 1.4% active; activation factor at 5 µM; recombinant CYP2C9, luciferin-H conversion, luminescence; hits give high values; factor 1 = untreated enzyme, 0 = blocked; AID 1024; P11712;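 active means activation factor of 2 or more for CYP2C9 at a 5 µM dose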
Cav32 inh = human Cav3.2 channel inhibition, primary screen; 100,000 tested, 4% active; O95180; B-score at 10 µM; Cav3.2-expressing cells, Fluo-4 calcium fluorescence FDSS; hits give low values;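 active means single-dose well whose peak fluorescence ratio is a statistical outlier from its plate by either plate-standardised score or position-corrected B-score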
CYP2C9 inh = inhibitors of human CYP2C9; CYP2C9 Supersomes, luciferin-H conversion, luminescence; AID 777; inhibition, % at 5 µM; P11712; 96,000 tested, 20% active;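 active means blocking of liver enzyme CYP2C9 beyond about 50% at 5 µM, limit read from the data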
CYP2C19 act = activators of human cytochrome P450 2C19 | P33261 | recombinant CYP2C19, luciferin-H EGE luminescence; hits give high values; 0 = fully inhibited enzyme, 1 = untreated enzyme | activation factor at 5 µM | 96,000 tested, under 10 active;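 active means activation factor of at least 2 at 5 µM in the primary screen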
Target sequence (P33261 whole entry, looked up): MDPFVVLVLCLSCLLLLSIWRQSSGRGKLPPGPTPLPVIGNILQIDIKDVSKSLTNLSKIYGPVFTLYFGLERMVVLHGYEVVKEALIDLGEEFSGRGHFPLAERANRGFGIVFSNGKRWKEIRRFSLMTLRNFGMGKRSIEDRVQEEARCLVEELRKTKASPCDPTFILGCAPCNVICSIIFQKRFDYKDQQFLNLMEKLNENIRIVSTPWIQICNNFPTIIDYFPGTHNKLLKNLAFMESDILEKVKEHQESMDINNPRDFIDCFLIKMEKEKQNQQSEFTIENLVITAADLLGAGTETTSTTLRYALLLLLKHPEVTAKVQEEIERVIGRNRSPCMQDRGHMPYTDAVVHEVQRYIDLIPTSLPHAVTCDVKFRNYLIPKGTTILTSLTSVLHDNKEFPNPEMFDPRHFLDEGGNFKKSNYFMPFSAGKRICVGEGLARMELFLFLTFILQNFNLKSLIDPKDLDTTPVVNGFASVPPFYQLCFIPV
CYP2C19 inh = human CYP2C19 inhibition | CYP2C19 Supersomes, luciferin-H EGE luminescence, 30 min | 96,000 tested, 21% active | inhibition, % at 5 µM | P33261 | AID 778;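 active means CYP2C19 inhibition above a set limit at 5 µM in the primary screen, cut at about 50% in these data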
A number is an active result.

Screening O=C(NC1CCCCC1)C1CCN(c2cnccn2)CC1 returned CYP2C9 activ inactive, Cav32 inh inactive, CYP2C9 inh inactive, CYP2C19 act inactive and CYP2C19 inh inactive.
For CC(=O)N1c2c(cc(Br)cc2S(=O)(=O)NCc2cccnc2)CC1C (configuration not stated) the results were CYP2C9 activ inactive, CYP2C9 inh inactive, CYP2C19 act inactive and CYP2C19 inh inactive.
CC/C(=N\n1nnnc1Nc1ccccc1)c1ccccc1 was read as Cav32 inh -5.7.
Screening CN(CCc1ccccn1)c1ncnc2[nH]ncc12 returned CYP2C9 activ inactive, Cav32 inh inactive, CYP2C9 inh inactive, CYP2C19 act inactive and CYP2C19 inh inactive.
`CCN(CC)CCNC(=O)c1ccccc1N` gave CYP2C9 activ inactive, Cav32 inh inactive, CYP2C9 inh 56, CYP2C19 act inactive and CYP2C19 inh 67.
Screening Cc1cc(S(=O)(=O)NCCN(C)C)c(C)s1 returned CYP2C9 activ inactive, Cav32 inh inactive, CYP2C9 inh inactive, CYP2C19 act inactive and CYP2C19 inh inactive.
For CCSC1=C(C#N)C(c2ccc(Cl)cc2)C2=C(CCCC2=O)N1 (configuration not stated) the results were CYP2C9 activ inactive, Cav32 inh inactive, CYP2C9 inh 94, CYP2C19 act inactive and CYP2C19 inh 94.
Screening CCOc1ccccc1NC(=O)CSc1nnc(CNC(=O)COc2ccc(Cl)cc2)o1 returned CYP2C9 activ 2, Cav32 inh inactive, CYP2C9 inh inactive, CYP2C19 act inactive and CYP2C19 inh inactive.
Cc1ccc2nc(NC(=O)c3cccs3)sc2c1 was read as CYP2C9 activ inactive, Cav32 inh inactive, CYP2C9 inh inactive, CYP2C19 act inactive and CYP2C19 inh inactive.
`C/C(=N\NC(N)=O)c1ccc(Cl)cc1` gave CYP2C9 activ inactive, CYP2C9 inh inactive, CYP2C19 act inactive and CYP2C19 inh inactive.
`COc1cc(NC(=S)NCc2ccco2)cc(OC)c1` gave CYP2C9 activ inactive, Cav32 inh inactive, CYP2C9 inh inactive, CYP2C19 act inactive and CYP2C19 inh 67.
For CCn1c(SCC(=O)Nc2nnc(C)s2)nc2c(c1=O)SC(C)C2 (configuration not stated) the results were CYP2C9 activ inactive, Cav32 inh inactive, CYP2C9 inh 62, CYP2C19 act inactive and CYP2C19 inh inactive.
`O=c1ccn(-c2cccc(C(F)(F)F)c2)nc1-c1ccn(-c2ccccc2F)n1` gave CYP2C9 activ inactive, Cav32 inh -7.96, CYP2C9 inh 69.3, CYP2C19 act inactive and CYP2C19 inh inactive.
Fc1ccc(-c2noc(C3CCN(Cc4cccnc4)CC3)n2)cc1 was read as CYP2C9 activ inactive, Cav32 inh inactive, CYP2C9 inh inactive, CYP2C19 act inactive and CYP2C19 inh inactive.
Screening Cc1ccc(C(=O)CN(C(=O)c2ccc(Cl)c(Cl)c2)N2C(=O)C3C4C=CC(C4)C3C2=O)cc1 (configuration not stated) returned CYP2C9 activ inactive, Cav32 inh inactive, CYP2C9 inh 93, CYP2C19 act inactive and CYP2C19 inh 79.
Screening Cc1ccc(C)c(OCC(=O)Nn2c(C)nc3ccccc3c2=O)c1 returned CYP2C9 activ inactive, Cav32 inh inactive, CYP2C9 inh 78.5, CYP2C19 act inactive and CYP2C19 inh inactive.
Screening CCCOc1ccc(C2C(=O)N(C3CCCCC3)CC(=O)N2C2CC2)cc1OC (configuration not stated) returned CYP2C9 activ inactive, Cav32 inh inactive, CYP2C9 inh inactive, CYP2C19 act inactive and CYP2C19 inh inactive.
COc1ccccc1Nc1nc(NCCCCO)nc(N2CCCC2)n1 was read as Cav32 inh inactive.
`CC(C)CC(=O)c1c[nH]c(C(=O)NCCCn2ccnc2)c1` gave CYP2C9 activ inactive, Cav32 inh inactive, CYP2C9 inh 82, CYP2C19 act inactive and CYP2C19 inh inactive.
Cc1sc2nc(CN(CCc3ccccc3)C(=O)c3ccco3)[nH]c(=O)c2c1C was read as CYP2C9 activ inactive, Cav32 inh inactive, CYP2C9 inh inactive, CYP2C19 act inactive and CYP2C19 inh inactive.
